Only some compounds are listed: those with a hit (about 5.3% of all), similar ones and a draw of the others.
PostGolgi ctrl – yeast control strain growth, post-Golgi counter-screen; efflux-deficient yeast background strain, growth absorbance A615, 16 h; inhibition, % at 10 µM; 98,000 tested, 5% active; AID 738
PostGolgi yeast – growth inhibition of a yeast mutant, post-Golgi transport screen | 98,000 tested, 0.9% active | AID 739 | post-Golgi transport phenotypic cell assay | inhibition, % at 10 µM;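 note: yeast cells grown in 1536-well plates; yeast grown about 18 h at 30C before absorbance read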
Measles CPE – protection of cells from measles virus. Measles virus-infected cells, CPE protection, absorbance. 140,000 tested, 1.5% active. protection (pct of control), % at 4 µM; in the data active = protection mostly above about 24%, no sharp cut-off; inactive = mostly below about 26%
MT1-MMP txn act – MT1-MMP promoter transcription activation; HT1080 MT1-MMP promoter luciferase reporter, luminescence, overnight; stronger effect = higher value; activation factor at 10 µM; 86,000 tested, 0.16% active; AID 750;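 active = activation factor of at least 2 for MT1-MMP transcription at 10 µM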
* hit, by the source's call; · = no result shown. Cut-off read from the data, not from the text of the source, unless noted: active = inhibition above about 30%; inactive = the rest.

SMILES | PostGolgi ctrl | PostGolgi yeast | Measles CPE | MT1-MMP txn act
COc1ccc2cc3cc(C(=O)NCCc4ccc(OC)c(OC)c4)oc3nc2c1 | 27 | 7 | 3 | 1.2
Cc1ccc(-n2c(C)nn(-c3ncc(C(F)(F)F)cc3Cl)c2=O)cc1 | -3 | 22 | 9 | 0.8
CCOC(=O)C1=C(C)N=c2s/c(=C/c3ccccc3)c(=O)n2C1c1ccc(OC)c(OC)c1 (configuration not stated) | -1 | -5 | 17 | ·
Cc1ccc(C)c(Cn2c(CN(C)Cc3ccccc3)nc3c2c(=O)n(C)c(=O)n3C)c1 | 45* | 3 | 14 | 1.1
FC(F)(F)c1cccc(N2CCc3cn[nH]c32)c1 | 26 | 16 | 39* | 1.2
COC(=O)c1ccc(N2C(=O)CC(N(C)CCc3ccc(OC)c(OC)c3)C2=O)cc1 (configuration not stated) | 4 | 19 | 138* | 1.1
Cc1ccc(CNC(=O)[C@H](C)[C@H]2C[C@]2(C)[C@H](NC(=O)OCc2ccccc2)c2ccccc2)c(F)c1F | · | · | · | 1.2
CCOC(=O)CSC1=C(C#N)C(c2ccco2)C(C(=O)Nc2cccc(C(F)(F)F)c2)=C(C)N1 (configuration not stated) | 97* | -2 | 10 | 1.2
Cc1ccc(S(=O)(=O)NCc2ccco2)cc1C | 7 | -3 | 43* | 0.9
O=S(=O)(/N=C(/Nc1ccccn1)c1ccc(Cl)cc1)c1ccc(Cl)cc1 | · | · | 7 | ·
Cc1ccc(-n2c(C)cc(C(=O)CSc3nnnn3C)c2C)cc1 | 11 | -8 | 9 | 0.8
Cc1cccc(C)c1NC(=O)C(=O)NCc1ccccn1 | 17 | -4 | 4 | ·
CCc1c(C)sc(NC(=O)C2CC2c2ccccc2)c1C(N)=O (configuration not stated) | 21 | -5 | 38* | ·
O=C(CC12CC3CC(CC(C3)C1)C2)NCCN1CCOCC1 | 2 | 4 | 5 | 1.1
O=C(N/N=C/c1ccc2c(c1)OCO2)C1COc2ccccc2O1 (configuration not stated) | 3 | -1 | 6 | ·
CC(NC(=O)Cn1nc(C(=O)O)c2ccccc2c1=O)c1ccccc1 (configuration not stated) | 0 | -10 | 9 | 1.1
Cc1c(C(=O)NCCSCc2ccc(Cl)cc2Cl)cccc1[N+](=O)[O-] | 55* | 1 | 18 | ·
O=C(NCCc1ccccn1)c1cc(-c2ccccc2Cl)nc2ccccc12 | · | · | 20 | ·
CC(=O)Nc1ccc(N=Nc2ccc(O)cc2)cc1 | · | · | 17 | ·
O=C1N2CCCc3cccc(c32)C12Nc1ccccc1S2 (configuration not stated) | -14 | -3 | 15 | 1.1
CCOC(=O)c1cnc2scnn2c1=O | 37* | 6 | 14 | 1.2
Cc1cc(=O)[nH]c(N2CCN(Cc3ccccc3)CC2)n1 | 1 | 1 | 0 | ·
Cc1cc(NS(=O)(=O)c2ccc(C3CCCCC3)cc2)no1 | 34* | 8 | -1 | 1
COc1ccc(-c2nn(-c3ccccc3)cc2/C=N/N2C(=O)CSC2=S)cc1 | 85* | 86* | 0 | 1.5
O=C(O)CSc1c(-c2cccs2)[nH]c2ccccc12 | · | · | 40* | ·
SMILES | PostGolgi ctrl | PostGolgi yeast | Measles CPE | MT1-MMP txn act
O=C(OCc1ccc(F)cc1)c1ccc2c(c1)-c1ccccc1C2=O | 38* | 2 | 12 | ·
Cc1sc(CO)c(Sc2ccccc2)c1C(=O)O | 34* | 1 | 9 | 1.1
Cc1cccc(CSc2nnc(N)n2-c2ccccc2)c1 | · | · | 6 | 1.2
O=C(Nc1cccc(Cl)c1)Nc1cccc(Cl)c1 | · | · | 12 | 1.1
CCc1c2c(nc3c(C(C)C)cccc13)-c1cccc(=O)n1C2 | · | · | · | 1.1
COCCn1nnnc1C(C(C)C)N(Cc1cccnc1)Cc1ccccc1Cl (configuration not stated) | 38* | 1 | 8 | 1
COc1ccc(S(=O)(=O)N2CCC(NC(=O)OCc3c(Cl)cccc3Cl)CC2)cc1 | 32* | -12 | 6 | ·
COc1cccc(C(=O)NNC(=S)NC2CCCCC2)c1 | · | · | 25* | ·
Cc1nc2nc(SCC(=O)c3ccc([N+](=O)[O-])cc3)[nH]c2cc1Br | · | · | 26 | ·
Clc1ccc2[nH]c3c(NCCCN4CCOCC4)ncnc3c2c1 | -1 | -1 | 44* | 1.7
CC1CCCN(c2nc3c(c(=O)[nH]c(=O)n3C)n2Cc2ccccc2Cl)C1 (configuration not stated) | 34* | 2 | 4 | 1
CCOC(=O)C1CCN(Cc2ccc(N(C)C)cc2)CC1 | 0 | 7 | 22 | 1.3
O=C(CN1CCN(c2ccc(F)cc2)CC1)N1CCC(Cc2ccccc2)CC1 | 31* | 2 | 15 | 1.2
O=C(COC(=O)/C=C/C(=O)OCC(=O)NC12CC3CC(CC(C3)C1)C2)NC12CC3CC(CC(C3)C1)C2 | · | · | 10 | ·
CCC(C)NC(=O)c1c(N)n(/N=C/c2ccccn2)c2nc3ccccc3nc12 (configuration not stated) | 37* | 1 | 2 | 0.9
O=C(CSc1nnc(-c2ccccc2F)n1CCc1ccccc1)Nc1ccc2[nH]c(=O)[nH]c2c1 | · | · | 4 | ·
COC(=O)[C@@H](NC(=O)Nc1ccc(OC(F)(F)F)cc1)C(C)C | -1 | -6 | 7 | 1.2
CCSc1nc(C)cc(C)c1S(=O)(=O)c1ccccc1C | 31* | 21 | 17 | ·
CC1(C)CC(=O)c2cc(C(=O)N3CCN(CCO)CC3)c(=O)n(-c3ccc(Cl)cc3)c2C1 | 10 | 2 | 9 | ·
COc1ccc(OCCNS(=O)(=O)c2ccc3oc4ccccc4c3c2)cc1 | 17 | 2 | 19 | ·
COc1ccc(CCCC(=O)Nc2ccccc2F)cc1 | · | · | 3 | ·
Cc1noc(C)c1CSc1nc2ccccc2c(=O)n1-c1ccc(F)cc1F | 55* | 3 | 21 | 0.9
COc1cccc(C(=O)Nc2cc3c(cc2C(C)=O)OCCO3)c1 | · | · | 15 | ·
Cc1nc(-n2nnc3ccccc32)c2c3c(sc2n1)CCCC3 | 32* | 2 | 18 | 1
COc1ccc(OC)c(N2Cc3ccccc3C2)c1 | · | · | 12 | 1.2
SMILES | PostGolgi ctrl | PostGolgi yeast | Measles CPE | MT1-MMP txn act
CCOC(=O)N1CCC(N2C(=O)c3ccccc3C2Nc2ccc(C)cc2)CC1 (configuration not stated) | 22 | 6 | 36* | ·
O=C(Nc1ccc(N2CCOCC2)c(Cl)c1)c1cc2ccccc2o1 | · | · | 5 | 2.1*
COc1cccc(N2C(=O)CC(N3CCN(C(=O)c4ccco4)CC3)C2=O)c1 (configuration not stated) | -7 | -11 | 74* | 1.1
COC(=O)[C@@]1(Cc2ccccc2)[C@H]2c3cc(C(=O)N4CCCC4)n(C)c3C[C@H]2CN1C(=O)c1ccccc1 | · | · | · | 1.1
Cc1cccc2cc(CN(CC3CCCO3)C(=O)NC3CCCCC3)c(=O)[nH]c12 (configuration not stated) | 12 | 11 | 45 | 1
COc1ccccc1-c1coc2cc(OC(=O)/C=C/c3ccccc3)ccc2c1=O | · | · | 12 | ·
COc1ccccc1C(=O)NNC(=O)c1cccc(F)c1 | · | · | 22 | ·
O=C1NC(=S)SC1=C1CCCC1 | 56* | 23 | 13 | 1

Compound activity (PubChem)
